Measured values: PubChem BioAssay (NCI)
Compounds without any hit were thinned out: in the full panel of roughly 83,000, 20% have a hit.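 Interpretation: 100, growth as untreated; towards 0, rising growth inhibition; 0, no net growth; 0 to -100, cell death. Compounds scoring below 10 were considered active.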 Unmarked numbers belong to inactive results. Active and inactive are the calls of the source.

Tested on: NCI-H522 lung
Experiment: NCI-60 one-dose screen, 48 h (100 = growth as untreated, 0 = no growth, -100 = all killed)
Conditions: 10 µM

Q: For `NCCNc1ccc2cc(-c3nc4ccccc4[nH]3)c(=O)oc2c1`, which growth is on record?
A: The growth was 97.3%.

Q: For `Nc1ccc(Sc2ccc3c4c2cccc4c(=O)n2c4ccccc4nc32)cc1`, which growth is on record?
A: The growth was 60%.

Q: For `COc1cccc(C(=O)NNc2nc(N3CCOCC3)nc(N3CCN(C(c4ccccc4)c4ccccc4)CC3)n2)c1`, which growth is on record?
A: Its growth is 86.6%.

Q: `C=CCN1C(=O)/C(=C\c2ccc3c(c2)CCC3)SC1=S` was tested. Which growth did it give?
A: Its growth is -22.1% (active).

Q: `COc1cccc(-c2nnc(COc3ccc(-c4nc5ccc(C)cc5[nH]4)cc3OC)o2)c1` was tested. Which growth did it give?
A: Its growth is 91.2%.

Q: For `CNC(=O)c1cc(Oc2ccc(NC(=O)Nc3ccc(Cl)c(C(C)(C)C)c3)c(F)c2)ccn1`, which growth is on record?
A: Its growth is 28.7%.

Q: `CC(=O)/C(=C\c1ccc(Cl)cc1)c1ccccc1` was tested. Which growth did it give?
A: Its growth is -1.57% (active).

Q: With `Cc1cc(C)c(C(=O)OC(C)CNC2CCCCC2)c(C)c1` (stereo not given) as the compound, how does the growth read?
A: Its growth is 99.4%.

Q: How did the growth turn out when `CC(=O)Oc1ccc(C2=Cc3ccc(OC(C)=O)cc3OC2C)cc1` (stereo not given) was run?
A: Its growth is 17.2%.

Q: With `CC(=O)Nc1nc(C)c(C(=O)NNC=O)s1` as the compound, how does the growth read?
A: Its growth is 99.5%.

Q: For `CCCCC(=O)N(c1ccc(Nc2c3ccccc3nc3cc([N+](=O)[O-])ccc23)cc1)S(C)(=O)=O`, which growth is on record?
A: Its growth is 50.7%.

Q: How did the growth turn out when `O=C1/C(=C/c2ccc(O)cc2O)N=C2SCCCN12` was run?
A: Its growth is 92.3%.

Q: Which growth does the source give for `Cc1ccc2c(c1)-c1cc(C)nn1-c1ccc(C#N)cc1O2` here?
A: Its growth is 15.2%.

Q: `O=C(c1ccc(Cl)cc1)c1no[n+]([O-])c1C(=O)c1ccc(Cl)cc1` was tested. Which growth did it give?
A: Its growth is -77.8% (active).

Q: With `Nc1nsc(C(=O)c2ccc(O)cc2)n1` as the compound, how does the growth read?
A: Its growth is 91.8%.
